{"source": "PubChem BioAssay (NCATS)", "note": "Records with an inconclusive call do not appear. Calls of active or inactive are those of the source. The call rests on the fitted dose curve; in most records, active means well fitted cell-killing curve with a large enough effect; inconclusive means small, poorly fitted or top-dose-only effect; inactive means no such curve, though single readings can be large or run the other way. Potency means the concentration at half of the fitted maximal effect."}
{"experiment": "qHTS of pediatric cancer cell lines to identify multiple opportunities for drug repurposing: Primary screen for NB1643 cells (AID 1347099); further: nearly all actives have a fitted effect of over 50% in size", "conditions": "NB1643 neuroblastoma viability, CellTiter-Glo luminescence, 48 h; series mostly up to 46 µM; activity change, negative = cytotoxic: at the top concentration", "from_the_text": "Drug repurposing or repositioning has been offered as a strategy for drug development in oncology programs. This approach has special potential for childhood cancers and other rare or orphan diseases, where the expected return on new drug development has been a disincentive to pharmaceuticals. […] In this project we exploit the poly-pharmacology of drugs to discover new indications via phenotypic screening of a panel of 19 well-characterized cell lines derived from solid tumors seen in children and adolescents. The goal is to identify approved drugs with previously unrecognized anticancer properties that has the potential to reveal new mechanisms and biological processes involved in carcinogenesis or drug resistance. We employed a titration-based paradigm (quantitative high-throughput screening or qHTS), where all compounds were tested at multiple concentrations for their effect on cell viability. Concentration-response curves (CRCs) were derived directly from the primary screen, and both potency and efficacy values were used to identify compounds with robust bioactivity profiles. We screened the NIH Chemical Genomics Center (NCGC) Pharmaceutical Collection (NPC) and Mechanism Interrogation Plate (MIPE) small molecule collections of approved and investigational compounds against these cell lines; and measured metabolically active cells after 48 hours of compound treatment as a proxy for cell viability. […] Assay Submitter: Nathalia J. Martinez, National Center for Advancing Translational Sciences, National Institutes of Health, Rockville, MD, USA; email: natalia.martinez@nih.gov Shen, M et al. Quantitative high-throughput phenotypic screening of pediatric cancer cell lines identifies multiple opportunities for drug repurposing. Oncotarget 2017 Dec 19;9(4):4758-4772. PMID 29435139.\nThe cells were obtained from University of North Carolina (UNC), Pediatric Preclinical Testing Program (PPT), and Coriell Institute (CI). qHTS cell viability assay: Cells were assayed in growth media at a density of 500-1,000 cells/well. Five microliters of cells were dispensed into 1,536-well, white, solid-bottom, TC-treated plates (Greiner Bio One) using a multidrop dispenser and incubated at 37 degrees C, 5% CO2, under a humidified atmosphere for 5 hours. Twenty-three nanoliters of compounds and controls (neutral control DMSO or positive control bortezomib at final concentration of 2.3 µM) were subsequently transferred by Kalypsys pintool. For primary screens, the MIPE collection was tested at 11-point dilutions (final concentrations range from 0.78 nM to 46 µM) and the NPC collection at 8-point dilutions (final concentrations range from 0.59 nM to 46 µM). Compounds tested in follow-up screens were assayed at 11-point dilutions. Cells were incubated for 48 hours, followed by addition of 3 µL of CellTiter-Glo (Promega). After a 15 min incubation at room temperature, samples were analyzed for luminescence intensity using a ViewLux High-throughput CCD imager equipped with clear filters."}
{"smiles": "CCN(CC)CCCCNc1ncc2cc(-c3cc(OC)cc(OC)c3)c(NC(=O)NC(C)(C)C)nc2n1", "activity change, negative = cytotoxic": "-7.7% (inactive)"}
{"smiles": "CC(=O)Nc1sc2c(c1-c1nc3ccccc3s1)CNC2", "Potency": "5.26 µM (active)"}
{"smiles": "CCc1c2c(nc3ccc(O)cc13)-c1cc3c(c(=O)n1C2)COC(=O)[C@]3(O)CC", "Potency": "0.0235 µM (active)"}
{"smiles": "Cc1ccc(C(=O)Nc2ccc(CN3CCN(C)CC3)c(C(F)(F)F)c2)cc1C#Cc1cnc2cccnn12", "Potency": "23.5 µM (active)"}
{"smiles": "Fc1cc(-c2cccc3ncc(-c4cnn(C5CCNCC5)c4)nc23)cc(F)c1CN1CCOCC1", "Potency": "18.7 µM (active)"}
{"smiles": "O=C(C=Cc1c(C(=O)O)[nH]c2cc(Cl)cc(Cl)c12)Nc1ccccc1", "activity change, negative = cytotoxic": "-3.79% (inactive)"}
{"smiles": "CN(C)CC=CC(=O)Nc1cc2c(Nc3ccc(F)c(Cl)c3)ncnc2cc1O[C@H]1CCOC1", "Potency": "0.296 µM (active)"}
{"smiles": "CC(C)C[C@H](NC(=O)CNC(=O)c1cc(Cl)ccc1Cl)B(O)O", "Potency": "0.59 µM (active)"}
{"smiles": "Cn1c2ccccc2c2c3c(c4c5ccccc5n(CCC#N)c4c21)CNC3=O", "Potency": "1.87 µM (active)"}
{"smiles": "CC(=O)c1c(C)c2cnc(Nc3ccc(N4CCNCC4)cn3)nc2n(C2CCCC2)c1=O", "Potency": "16.6 µM (active)"}
{"smiles": "COc1cc2c(Oc3ccc(NC(=O)C4(C(=O)Nc5ccc(F)cc5)CC4)cc3F)ccnc2cc1OCCCN1CCOCC1", "Potency": "6.62 µM (active)"}
{"smiles": "O=C(O)Cn1nnc(-c2cc(N3CCC(Oc4cc(F)ccc4Br)CC3)no2)n1", "activity change, negative = cytotoxic": "-14.2% (inactive)"}
{"smiles": "COCCOc1ccc2c(c1)ncn2-c1ccc2cccc(N3CCC(N)CC3)c2n1", "Potency": "23.5 µM (active)"}
{"smiles": "CC(C)(C)NC(=O)[C@H]1CN(Cc2cccnc2)CCN1C[C@@H](O)C[C@@H](Cc1ccccc1)C(=O)N[C@H]1c2ccccc2C[C@H]1O", "Potency": "1.05 µM (active)"}
{"smiles": "Cn1c(=O)n(-c2ccc(C(C)(C)C#N)cc2)c2c3cc(-c4cnc5ccccc5c4)ccc3ncc21", "activity change, negative = cytotoxic": "118% (inactive)"}
{"smiles": "NC(=O)c1cccc2cn(-c3ccc([C@@H]4CCCNC4)cc3)nc12", "Potency": "20.9 µM (active)"}
{"smiles": "O=C(c1cncc(Br)c1)N1CCC(N2CCCC2)CC1", "activity change, negative = cytotoxic": "12.7% (inactive)"}
{"smiles": "CC(C)(C)c1cc(NC(=O)Nc2ccc(-c3cn4c(n3)sc3cc(OCCN5CCOCC5)ccc34)cc2)no1", "activity change, negative = cytotoxic": "-6.56% (inactive)"}
{"smiles": "CC(C)(C)OC(=O)Nc1ccc(-c2cc(C(=O)NCCCCCCC(=O)NO)no2)cc1", "Potency": "1.18 µM (active)"}
{"smiles": "CCOc1ccccc1OCCNC(C)Cc1ccc(OC)c(S(N)(=O)=O)c1", "note": "(stereo not given)", "activity change, negative = cytotoxic": "4.48% (inactive)"}
{"smiles": "CN1CCN(c2ccc3nc(-c4c(N)c5c(F)cccc5[nH]c4=O)[nH]c3c2)CC1", "Potency": "16.6 µM (active)"}
{"smiles": "O=C1CCC[C@@H]2[C@H]3CCC[N+]4([O-])CCC[C@@H](CN12)[C@@H]34", "note": "(stereo not given in full)", "activity change, negative = cytotoxic": "-0.38% (inactive)"}
{"smiles": "Cc1nc(N)ncc1-c1nc(N2CCOCC2)c2sc(C(C)(C)O)cc2n1", "Potency": "0.469 µM (active)"}
{"smiles": "COc1cc2c(cc1-c1c(C)noc1C)ncc1[nH]c(=O)n([C@H](C)c3ccccn3)c12", "Potency": "11.8 µM (active)"}
{"smiles": "CC1(C)OC2=C(C(=O)c3ccccc3C2=O)[C@H](NCc2ccccc2)[C@H]1O", "Potency": "4.18 µM (active)"}
{"smiles": "COc1cc(C(=O)N2CCC(N3CCN(C)CC3)CC2)ccc1Nc1ncc2c(n1)N(C)c1ccccc1C(=O)N2C", "Potency": "9.35 µM (active)"}
{"smiles": "COc1cc(Nc2ncc(F)c(Nc3ccc4c(n3)N(COP(=O)(O)O)C(=O)C(C)(C)O4)n2)cc(OC)c1OC", "Potency": "0.187 µM (active)"}
{"smiles": "COC(=O)c1ccc2c(C(=Nc3ccc(N(C)C(=O)CN4CCN(C)CC4)cc3)c3ccccc3)c(O)[nH]c2c1", "Potency": "2.35 µM (active)"}
{"smiles": "O=C(O)c1ccc2c(c1)nc(Nc1cccc(Cl)c1)c1ccncc12", "Potency": "2.64 µM (active)"}
{"smiles": "COc1cc2nccc(Oc3ccc(NC(=O)C4(C(=O)Nc5ccc(F)cc5)CC4)cc3)c2cc1OC", "Potency": "9.35 µM (active)"}
{"smiles": "CN(C)CCCN=c1c2ccccc2n(C)c2[nH]c(=O)n(C)c(=O)c12", "Potency": "3.32 µM (active)"}
{"smiles": "COc1ccc(-c2cc3c(C)nc(N)nc3n(C3CCC(OCCO)CC3)c2=O)cn1", "note": "(stereo not given)", "Potency": "0.166 µM (active)"}
{"smiles": "C1=CCOCc2cc(ccc2OCCN2CCCC2)Nc2nccc(n2)-c2cccc(c2)OCC1", "Potency": "7.43 µM (active)"}
{"smiles": "Clc1cccc(-c2nnnn2Cc2cccnc2)c1Cl", "activity change, negative = cytotoxic": "2.98% (inactive)"}
{"smiles": "O=C(O)CO.[NH2-].[NH2-].[Pt+2]", "activity change, negative = cytotoxic": "11.1% (inactive)"}
{"smiles": "C[C@@H](Oc1cc(-c2cnn(C3CCNCC3)c2)cnc1N)c1c(Cl)ccc(F)c1Cl", "Potency": "3.72 µM (active)"}
{"smiles": "CC(C)=CCCC(C)=CCCC(C)=CCSc1ccccc1C(=O)O", "activity change, negative = cytotoxic": "-28.3% (inactive)"}
{"smiles": "COc1ccc(-n2nc(C(N)=O)c3c2C(=O)N(c2ccc(N4CCCCC4=O)cc2)CC3)cc1", "activity change, negative = cytotoxic": "-0.681% (inactive)"}
{"smiles": "CC=C1NC(=O)[C@H]2CSSCCC=C[C@H](CC(=O)N[C@H](C(C)C)C(=O)N2)OC(=O)[C@H](C(C)C)NC1=O", "Potency": "0.0093 µM (active)"}
{"smiles": "COC(=O)Nc1ccc(-c2nc(N3CCOCC3)c3cnn(C4CCN(Cc5cccnc5)CC4)c3n2)cc1", "activity change, negative = cytotoxic": "15.9% (inactive)"}
